Screens (PubChem)
A selection: hits, their analogues and other compounds. The true share with any hit is near 12%.
AMA1 RON2 block = inhibitors of Plasmodium falciparum AMA1-RON2 interaction. AlphaScreen AMA1-biotinylated RON2 peptide binding. Potency, µM (top dose mostly 58.2 µM), without a hit: top-dose activity change, negative = inhibition, most hits filed as inhibitors. 0.2% of 360,000 active;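 note: 0% = vehicle wells and -100% = peptide control; nearly all actives have a fitted effect of over 45% in size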
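AMA1 (3D7) with his tag at 25 nM final met compounds first, then biotinylated RON2 peptide at 25 nM; detection used donor plus acceptor beads, 10 µg/mL apiece, read by AlphaScreen after 30 min at room temperature.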
NS1 function inh = inhibitors of influenza NS1 protein function; Potency, µM (doses to about 46.1 µM), inactives show at the highest dose activity, positive = more growth; 0.4% of 270,000 active; calls by dose curve; note: actives are rising curves; nearly all actives have a fitted effect of over 50% in size
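Read-out: OD600 growth recovery of NS1-expressing budding yeast. Cells grown overnight at 30C in -URA glucose medium, washed, resuspended and diluted 1:100 in 2% galactose assay medium, pH 6.0. Same strain lacking NS1 served as positive control.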
HCV inhibitor = blocks hepatitis C virus. Huh7.5.1 HCVcc-Cre infection, luciferase reporter, 44 h. Potency, µM (titrated, usually from 41.8 µM), for the others: top-dose activity change, negative = inhibition, most hits filed as inhibitors. 3.4% of 340,000 active; note: % is set by controls: 0 for no effect and ±100 for the full control effect
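Cells seeded at 1,000/well and cultured 4 h, then compounds added followed by HCVcc-Cre virus (~0.5 moi). After 44 h further culture, luciferase substrate was added, plates held 15 min at room temperature, and luminescence read for 15 sec.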
SARS PLpro yeast = SARS-CoV PLP inhibition in yeast | S. cerevisiae expressing SARS-CoV PLpro, growth rescue | Potency, µM (top dose mostly 32.9 µM), for the others: at the top dose activity, positive = growth rescue, usual class: activators | 0.19% of 330,000 active; calls by dose curve; note: 0% is about no effect; nearly all actives have a fitted effect of over 55% in size
Pf growth 96h = inhibits malaria parasite growth, 96 h; P. falciparum luciferase reporter growth, 96 h; Potency, µM (series often up to 28.7 µM), for the others: at the top dose activity change, negative = inhibition, hits mostly inhibitors; 6.9% of 320,000 active; AID 504834; note: % is set by controls: 0 for no effect and ±100 for the full control effect
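Plates of compound plus infected erythrocytes (2% hematocrit, 0.05% parasitemia final) incubate 96 hours, 37 C, 5% CO2. Detection reagent added; reduced luminescence from the parasites' luciferase reporter flags inhibition.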
Pf growth 48h = P. falciparum growth inhibition at 48 hours (one generation) | P. falciparum luciferase growth in erythrocytes, 48 h | 5.9% of 310,000 active | Potency, µM (doses to about 28.7 µM), for the others: top-dose activity change, negative = inhibition, actives largely listed as inhibitors; note: % is set by controls: 0 for no effect and ±100 for the full control effect
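Read-out is firefly luciferase luminescence from an integrated reporter in P. falciparum, so falling signal marks reduced parasite growth. Infected erythrocytes were at 2% hematocrit and 0.1% parasitemia (final) in Albumax-supplemented RPMI 1640.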
* marks the source's active call; other numbers are inactive results; u = inconclusive; x = no result shown; [ ] = another dose, or the depositor's remark. Unless noted, calls come from the whole dose curve; as a rule, active = well fitted curve in the direction sought with a large enough effect; inconclusive = small, poorly fitted or top-dose-only effect, or another doubt; inactive = no such curve, though single readings can be large; an effect the other way counts as inactive or inconclusive. Potency is the fitted concentration of half-maximal effect.

SMILES | AMA1 RON2 block | NS1 function inh | HCV inhibitor | SARS PLpro yeast | Pf growth 96h | Pf growth 48h
CCOC(=O)c1cc(-c2ccccc2)sc1NC(=O)CN1C(=O)c2ccccc2C1=O | 6% | x | -5% | x | x | x
CN(C)C(CNC(=O)c1ccc2c(=O)n(-c3ccccc3F)c(=S)[nH]c2c1)Cc1ccccc1 (stereo unspecified) | 1% | x | 2.2µM* | 0% | u | u
COc1cc(S(=O)(=O)NCCOC23CC4CC(CC(C4)C2)C3)c(OC)cc1Cl | -20% | 8% | u | -7% | 105% | u
O=C(O)c1ccccc1NC(=O)c1ccccc1Nc1ccccc1 | -8% | -4% | 4% | -12% | -3% | 0%
O=c1c2ccccc2nc(/C=C/c2ccc(O)cc2)n1CCc1ccccc1 | 7% | 30% | 13µM* | -13% | u | u
COCCCNC(=O)c1nc2ccccc2c(=O)n1NC(=O)Nc1c(Cl)cccc1Cl | 3% | 0% | u | 2% | 8% | 3%
COc1ccc(CCNC(=O)CCSc2nc(-c3ccco3)cc(C(F)(F)F)n2)cc1 | -8% | -2% | u | 6% | -27% | u
CCOC(=O)C1CCN(C(=O)CSc2ccccc2Cl)CC1 | 21% | 8% | -8% | 1% | 8% | 0%
COC(=O)[C@@]1(Cc2ccc(OC)cc2)[C@H]2c3cc(C(=O)N4CCCC4)n(CCc4c[nH]c5ccc(O)cc45)c3C[C@H]2CN1C(=O)c1ccccc1 | x | u | 0%[8.37 µM] | 8% | 2.1µM* | 1µM*
CCN(CC)CCNC(=S)NC(=O)c1cn(-c2ccccc2)nc1-c1ccc(OC)cc1 | 20% | x | 22µM* | 3% | -6% | u
Cn1c(N)c(C(=O)COC(=O)COc2ccc3ccccc3c2)c(=O)n(C)c1=O | -9% | x | 13% | -3% | -2% | -16%
COc1cc(-c2coc3c(C(=O)NCc4ccc(N(C)C)cc4)cccc23)ccc1O | 32µM* | x | x | x | x | x
CCN(CC(=O)Nc1c(F)cccc1F)C(=O)CN(C)S(=O)(=O)c1ccc(F)cc1 | 7% | x | 5% | -1% | 26% | u
c1ccc(Nc2nc(N3CCOCC3)nc(N3CCOCC3)n2)cc1 | 2% | -14% | u | -10% | -13% | u
O=C(c1ccc(C(F)(F)F)cc1)N1CCC(=O)N(C(COCc2ccc(Cl)cc2)Cc2ccccc2)CC1 (stereo unspecified) | 18% | 25% | 2%[8.37 µM] | -15% | u | u
COCCN1CCN(c2c3c(nc4cc(-c5cccc(F)c5)nn24)CCC3)CC1 | -3% | 10% | 10% | 6% | u | u
N=c1c2c(ncn1Cc1ccco1)Oc1c(ccc3ccccc13)C2c1ccccc1 (stereo unspecified) | -15% | u | u | -35% | u | 15µM*
COc1nnc(-c2ccc(C)c(S(=O)(=O)NC(C)C)c2)c2ccccc12 | -17% | 0% | -14% | 1% | 2.6µM* | x
CCCC(=O)N1CCN(c2ccc(NC(=O)c3ccc([N+](=O)[O-])o3)cc2)CC1 | -26% | x | u | 0% | 114% | 17µM*
O=C(NNc1ncc(C(F)(F)F)cc1Cl)c1ccc(Cl)c(Cl)c1 | 101% | 0% | 23% | -1% | u | u
CCN(CC)c1ccc(NC(=O)c2ccccc2)cc1S(=O)(=O)Nc1ccccc1OC | -14% | -20% | u | -19% | u | 1.5µM*
CC1(C)CC(=O)C=C(c2ccc(F)cc2OCc2ccccc2)C1 | 8% | x | 20µM* | 2% | u | u
COc1ccc(OC2CCN(S(=O)(=O)c3ccc(C(C)=O)cc3)CC2)cc1 | -12% | -7% | 13µM* | -2% | 29% | u
O=C1NNC(=O)C1c1ccccc1 | 2% | 4% | 6% | 2% | 11% | -10%[0.00184 µM]
C=CC(=O)NC(C)(C)CCN1CCOCC1 | 4% | 0% | 13% | 1% | 28% | 0.93µM*
SMILES | AMA1 RON2 block | NS1 function inh | HCV inhibitor | SARS PLpro yeast | Pf growth 96h | Pf growth 48h
CC1CCN(c2nc3ccc(C(=O)N4CCN(Cc5ccc6c(c5)OCO6)CC4)cc3s2)CC1 | 5% | 9% | 3.2µM* | 8% | 4.1µM* | x
COC(=O)/C(=C1/Oc2ccc(C)cc2S1)C(F)(F)F | -6% | 1% | 6% | 2% | u | 36%
Cc1nnc2ccc(-c3ccc(NC(=O)Cc4cccs4)cc3)nn12 | -24% | 6% | -7% | 1% | 9.3µM* | 38%
CCO[C@@H]1OC(C(=O)N2CCN(Cc3ccccc3)CC2)=C[C@H](C)[C@H]1CCCO | -1% | 3% | 6% | 0% | u | u
CC1Cc2ccccc2N1S(=O)(=O)c1cccc(C(=O)Nc2cccnc2)c1 (stereo unspecified) | 6% | -32% | u | 5% | u | 8.3µM*
C[C@@H]1CN(CCCn2c3ccccc3c3ccccc32)C[C@H](C)N1 | x | x | x | -2% | 5.4µM* | 8.5µM*
O=C(OCc1ccc(F)cc1)c1ccc2c(c1)-c1ccccc1C2=O | -6% | -5% | -29% | 0% | 103% | -5%
Cc1ccc(C)c(C(C)NC(=O)Cc2cccs2)c1 (stereo unspecified) | -2% | 0% | 13% | 2% | -8% | -3%
CC(=O)c1sccc1NC(=O)c1ccccc1C(=O)O | -7% | -1% | 25% | 1% | 46% | 18%
Cc1ccc(Nc2nc(Nc3ccc(C)cc3)nc(SC3=NCCS3)n2)cc1 | -3% | 25% | u | 28% | 13µM* | x
NC(=O)C1(N2CCCCC2)CCN(C(=O)c2cc(COc3c(F)cccc3F)on2)CC1 | 5% | x | x | x | x | x
Cn1c(-c2ccccc2)c[n+]2c1-c1ccccc1C2 | 0% | 2% | 11µM* | -20% | u | 0.59µM*
COc1cccc(CN(C)C(=O)c2ccc(N3CCCC3)c([N+](=O)[O-])c2)c1 | -1% | -36% | -30% | -7% | 13µM* | -7%
Oc1cccc(CN2CCCCC2)c1 | 35% | 24% | 1% | 16% | u | -10%
CCOc1ccc(-c2nnc(-c3ccncc3)o2)cc1 | 18% | -16% | -10% | -3% | 2.9µM* | 291%
Cn1ncc2c(Nc3cccc(Cl)c3)nc(Nc3cccc(Cl)c3)nc21 | -3% | -58% | u | 2% | 2.9µM* | 1.7µM*
Cc1ccccc1CCNC(=O)C1CCN(S(=O)(=O)c2ccc(-n3cnnn3)cc2)CC1 | -12% | -3% | 1% | -2% | 13µM* | u
CC1CCN(C(=O)C2CCN(S(=O)(=O)c3ccc4c(c3)CC(C)N4C(=O)C3CC3)CC2)CC1 (stereo unspecified) | -3% | 3% | u | 18% | 0% | 9.3µM*
O=[N+]([O-])c1ccc(Sc2nccn2Cc2ccccc2)c([N+](=O)[O-])c1 | -14% | -13% | u | -9% | u | 0%
Cc1ccc(C)c(C(=O)Nc2nc3ccccc3[nH]2)c1 | 49% | -4% | 14% | -1% | 53% | 43%
